Reference: PubChem BioAssay (NCATS)
Results filed as inconclusive are left out. Active and inactive are the calls of the source. Calls follow the shape of the dose curve; as a rule, active = well fitted curve in the direction sought with a large enough effect; inconclusive = small, poorly fitted or top-dose-only effect, or another doubt; inactive = no such curve, though single readings can be large; an effect the other way counts as inactive or inconclusive.

Tests used:
[1] = qHTS of pediatric cancer cell lines to identify multiple opportunities for drug repurposing: Primary screen for TC32 cells (AID 1347089); also: nearly all actives have a fitted effect of over 60% in size; also: potency is read from the fitted curve at half-maximal effect
How it was run: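 In the primary qHTS, MIPE compounds were tested at 11 concentrations (0.78 nM to 46 µM) and NPC compounds at 8 (0.59 nM to 46 µM) on TC32 cells for 48 h. CellTiter-Glo luminescence gave viability.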

[2] = qHTS of pediatric cancer cell lines to identify multiple opportunities for drug repurposing: Primary screen for DAOY cells (AID 1347090); also: nearly all actives have a fitted effect of over 55% in size; also: potency is read from the fitted curve at half-maximal effect
How it was run: (§1)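 Viability measured as metabolically active cells via CellTiter-Glo luminescence following 48 hours of compound exposure, 11-point dilutions in confirmatory testing. 500-1,000 cells/well plated 5 hours before dosing; controls were DMSO and 2.3 µM bortezomib.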

[3] = qHTS of pediatric cancer cell lines to identify multiple opportunities for drug repurposing: Primary screen for A673 cells (AID 1347092); also: nearly all actives have a fitted effect of over 45% in size; also: potency is read from the fitted curve at half-maximal effect
How it was run: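 48 h compound exposure, A673, 500-1,000 cells/well, 37 degrees C/5% CO2. MIPE: 11-point, 0.78 nM-46 µM; NPC: 8-point, 0.59 nM-46 µM (final). Readout CellTiter-Glo luminescence after 15 min RT.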

[4] = qHTS of pediatric cancer cell lines to identify multiple opportunities for drug repurposing: Primary screen for SK-N-MC cells (AID 1347093); also: potency is read from the fitted curve at half-maximal effect
How it was run: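 Metabolically active cells were quantified by ATP-dependent luminescence (CellTiter-Glo, 15 min at room temperature) following 48 h treatment. Cells had been plated at 500-1,000 per well and settled for 5 h beforehand.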

[5] = qHTS of pediatric cancer cell lines to identify multiple opportunities for drug repurposing: Primary screen for BT-37 cells (AID 1347094); also: potency is read from the fitted curve at half-maximal effect
How it was run: (§2)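 Plated cells (500-1,000 per well, growth media) were allowed to settle for 5 hours, treated with compound dilutions for 48 hours, then lysed with CellTiter-Glo for 15 min at room temperature before luminescence reading.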

[6] = qHTS of pediatric cancer cell lines to identify multiple opportunities for drug repurposing: Primary screen for NB-EBc1 cells (AID 1347095)
How it was run: as §2

[7] = qHTS of pediatric cancer cell lines to identify multiple opportunities for drug repurposing: Primary screen for U-2 OS cells (AID 1347096); also: nearly all actives have a fitted effect of over 50% in size; also: potency is read from the fitted curve at half-maximal effect
How it was run: (§3)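 Viability after 48 h compound treatment at 37C, 500-1,000 cells/well, read as ATP luminescence with CellTiter-Glo. Primary screens used 11-point (MIPE, 0.78 nM-46 µM) or 8-point (NPC, 0.59 nM-46 µM) final concentrations; follow-up screens used 11-point dilutions.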

[8] = qHTS of pediatric cancer cell lines to identify multiple opportunities for drug repurposing: Primary screen for Saos-2 cells (AID 1347097); also: nearly all actives have a fitted effect of over 40% in size; also: potency is read from the fitted curve at half-maximal effect
How it was run: as §2

[9] = qHTS of pediatric cancer cell lines to identify multiple opportunities for drug repurposing: Primary screen for SK-N-SH cells (AID 1347098); also: nearly all actives have a fitted effect of over 65% in size; also: potency is read from the fitted curve at half-maximal effect
How it was run: (§4)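 Cells (500-1,000/well) rested 5 h, then received compounds for 48 h; metabolically active cells were measured by CellTiter-Glo luminescence. Final concentrations spanned up to 46 µM (MIPE, 11-point) or 0.59 nM-46 µM (NPC, 8-point) in primary screens, 11-point in follow-ups.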

[10] = qHTS of pediatric cancer cell lines to identify multiple opportunities for drug repurposing: Primary screen for NB1643 cells (AID 1347099); also: nearly all actives have a fitted effect of over 50% in size; also: potency is read from the fitted curve at half-maximal effect
How it was run: as §2

[11] = qHTS of pediatric cancer cell lines to identify multiple opportunities for drug repurposing: Primary screen for LAN-5 cells (AID 1347100); also: potency is read from the fitted curve at half-maximal effect
How it was run: as §3

[12] = qHTS of pediatric cancer cell lines to identify multiple opportunities for drug repurposing: Primary screen for BT-12 cells (AID 1347101); also: nearly all actives have a fitted effect of over 25% in size; also: potency is read from the fitted curve at half-maximal effect
How it was run: as §4

[13] = qHTS of pediatric cancer cell lines to identify multiple opportunities for drug repurposing: Primary screen for Rh18 cells (AID 1347102); also: nearly all actives have a fitted effect of over 65% in size; also: potency is read from the fitted curve at half-maximal effect
How it was run: as §3

[14] = qHTS of pediatric cancer cell lines to identify multiple opportunities for drug repurposing: Primary screen for OHS-50 cells (AID 1347103); also: nearly all actives have a fitted effect of over 40% in size; also: potency is read from the fitted curve at half-maximal effect
How it was run: as §4

[15] = qHTS of pediatric cancer cell lines to identify multiple opportunities for drug repurposing: Primary screen for RD cells (AID 1347104); also: nearly all actives have a fitted effect of over 55% in size; also: potency is read from the fitted curve at half-maximal effect
How it was run: as §2

[16] = qHTS of pediatric cancer cell lines to identify multiple opportunities for drug repurposing: Primary screen for MG 63 (6-TG R) cells (AID 1347105); also: nearly all actives have a fitted effect of over 50% in size
How it was run: as §2

[17] = qHTS of pediatric cancer cell lines to identify multiple opportunities for drug repurposing: Primary screen for control Hh wild type fibroblast cells (AID 1347106);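 also: series mostly up to about 46 µM; a drop in luminescence marks cytotoxicity and a rise apparent proliferation; nearly all actives have a fitted effect of over 55% in size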
How it was run: as §3

[18] = qHTS of pediatric cancer cell lines to identify multiple opportunities for drug repurposing: Primary screen for Rh30 cells (AID 1347107); also: nearly all actives have a fitted effect of over 75% in size; also: potency is read from the fitted curve at half-maximal effect
How it was run: as §3

[19] = qHTS of pediatric cancer cell lines to identify multiple opportunities for drug repurposing: Primary screen for Rh41 cells (AID 1347108); also: nearly all actives have a fitted effect of over 70% in size; also: potency is read from the fitted curve at half-maximal effect
How it was run: as §2

[20] = qHTS of pediatric cancer cell lines to identify multiple opportunities for drug repurposing: Primary screen for SJ-GBM2 cells (AID 1347091)
How it was run: as §1

Measured: Potency

CCOC(=O)c1cncn1C(C)c1ccccc1 (stereo not given)
not listed: [20]
inactive: all other assays above

C[N+]1(CCC(C(N)=O)(c2ccccc2)c2ccccc2)CCCCC1
not listed: [16] | [20]
inactive: all other assays above

C[N+](C)(C)CCOC(=O)C(O)(c1ccccc1)c1ccccc1
not listed: [10] | [20]
inactive: all other assays above

CN1C2CCC(C)(C)C1CC(OC(=O)C(O)(c1cccs1)c1cccs1)C2 (stereo not given)
not listed: [9] | [14] | [16] | [20]
inactive: all other assays above

CN(C)C(=O)Oc1cc(OC(=O)N(C)C)cc(C(O)CNC(C)(C)C)c1 (stereo not given)
not listed: [8] | [10] | [20]
inactive: all other assays above

CN1C[C@@H](NS(=O)(=O)N(C)C)C[C@@H]2c3cccc4c3c(cn4C)C[C@H]21
not listed: [14] | [20]
inactive: all other assays above

C[C@H](N)[C@H](O)c1ccc(O)c(O)c1
active: [11] 26.6 µM
not listed: [3] | [4] | [6] | [8] | [9] | [10]
inactive: all other assays above

CCCN(CCC)CCc1c[nH]c2ccccc12
not listed: [3] | [4] | [8] | [14] | [15] | [19]
inactive: all other assays above

CCC1(c2ccccc2)CCC(=O)NC1=O (stereo not given)
not listed: [8] | [20]
inactive: all other assays above

Nc1ccccc1C(=O)OCC(O)CO (stereo not given)
not listed: [20]
inactive: all other assays above

Sc1ccccc1Cl
not listed: [8] | [10] | [20]
inactive: all other assays above

Cc1ccc(N=CN(C)C=Nc2ccc(C)cc2C)c(C)c1
not listed: [10] | [20]
inactive: all other assays above

NCc1cccnc1
not listed: [8] | [20]
inactive: all other assays above

O=C1NCN(c2ccccc2)C12CCN(CCCOc1ccc(F)cc1)CC2
active: [5] 17.4 µM | [12] 11 µM | [14] 27.6 µM
not listed: [8] | [9] | [13] | [15] | [20]
inactive: all other assays above

O=C(NC(=O)c1c(F)cccc1F)Nc1cc(Cl)c(OC(F)(F)C(F)C(F)(F)F)cc1Cl (stereo not given)
not listed: [5] | [7] | [10] | [11] | [12] | [14] | [20]
inactive: all other assays above

COc1ccc(OC)c(CC(C)N)c1 (stereo not given)
not listed: [20]
inactive: all other assays above

CN(C)CCc1c[nH]c2cccc(O)c12
active: [9] 35 µM | [11] 38.2 µM
not listed: [3] | [4] | [8] | [15]
inactive: all other assays above

C1CN2CCC1CC2
not listed: [20]
inactive: all other assays above

Cc1ccc([N+](=O)[O-])[c]2c1[O][Hg]2
active: [1] 0.264 µM | [2] 1.06 µM | [3] 0.0531 µM | [4] 0.0944 µM | [5] 1.55 µM | [7] 2.66 µM | [8] 0.106 µM | [9] 1.09 µM | [10] 0.596 µM | [12] 2.76 µM | [13] 1.5 µM | [14] 0.55 µM | [15] 0.188 µM | [18] 2.11 µM | [19] 0.668 µM

CC(Cc1ccccc1)NCc1ccccc1Cl (stereo not given)
not listed: [3] | [4] | [7] | [8] | [14] | [16]
inactive: all other assays above

CC1COC2(c3ccccc3Cl)c3cc(Cl)ccc3NC(=O)CN12 (stereo not given)
active: [11] 6.68 µM
not listed: [9] | [10] | [12] | [14] | [20]
inactive: all other assays above

Cc1nc2ccccc2c(=O)n1-c1ccccc1Cl
not listed: [8] | [9] | [14] | [16] | [20]
inactive: all other assays above

CCN(CC)C(C)C(=O)c1ccccc1 (stereo not given)
not listed: [8] | [10] | [16] | [20]
inactive: all other assays above

CN1CCc2cc(Cl)c(O)cc2[C@H]2c3ccccc3CC[C@@H]21
not listed: [5] | [9] | [10] | [14] | [20]
inactive: all other assays above

CC[n+]1c(-c2ccccc2)c2cc(N)ccc2c2ccc(N)cc21
active: [1] 8.36 µM | [2] 0.841 µM | [3] 3.35 µM | [4] 2.11 µM | [5] 2.46 µM | [9] 7.7 µM | [11] 0.944 µM | [12] 3.09 µM | [13] 11.9 µM | [14] 1.55 µM | [15] 13.3 µM | [19] 3.35 µM

C[C@]12CC[C@H](O)CC1=CC[C@@H]1[C@@H]2CC[C@]2(C)C(=O)CC[C@@H]12
not listed: [10] | [14] | [20]
inactive: all other assays above

Cc1nnc2n1-c1sc(CCC(=O)N3CCOCC3)cc1C(c1ccccc1Cl)=NC2
not listed: [10] | [16] | [20]
inactive: all other assays above

CC[C@H]1C[C@@H]2C[C@H]3c4[nH]c5ccc(OC)cc5c4CCN(C2)[C@@H]13
inactive: [1] | [20] | [6] | [7] | [10] | [13] | [17] | [18]
active: [2] 37.8 µM | [9] 30.9 µM | [19] 30 µM

COc1cc(CC(C)N)cc2c1OCO2 (stereo not given)
not listed: [3] | [8] | [14]
inactive: all other assays above
